# ± gives the standard deviation of the averaged measurements.
# Legend:
# DLD1 [1] = experiment: cell viability (CellTiter-Glo) relative to plate median (fraction of plate median); higher = more viable cells; settings: 5 µM; treatment time 24 h; reporter: 7TFP
# Method in brief: (§1)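 Stable lentiviral TCF/Wnt firefly luciferase reporters (7TFP or TCF4/Wnt) were present in the colorectal cancer cell lines used. These cells received library compounds at a final 5 µM for 24 h, and parallel plates were read for firefly luciferase or CellTiterGlo luminescence. Each well was normalised to the plate median, and the value reported is the mean of two independent replicates.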
# HCT116 = experiment: as above; settings: 5 µM; treatment time 24 h; reporter: TCF4/Wnt
# Method in brief: as §1
# SW480 [2] = experiment: as above; settings: 5 µM; treatment time 24 h; reporter: 7TFP
# Method in brief: as §1
# DLD1 [3] = experiment: TCF/Wnt firefly luciferase reporter signal relative to plate median (fraction of plate median); higher = higher Wnt reporter signal; settings: 5 µM; treatment time 24 h; reporter: 7TFP
# Method in brief: as §1
# SW480 [4] = experiment: as above; settings: 5 µM; treatment time 24 h; reporter: 7TFP
# Method in brief: as §1
SMILES,cell viability (DLD1 [1]),cell viability (HCT116),cell viability (SW480 [2]),TCF/Wnt firefly luciferase reporter signal (DLD1 [3]),TCF/Wnt firefly luciferase reporter signal (SW480 [4])
COc1ccc(C2C(=O)c3ccccc3C2=O)cc1,0.997 ± 0.061,0.984 ± 0.08,1.01 ± 0.045,0.933 ± 0.095,0.94 ± 0.021
C[N+]1(C)[C@@H]2CC[C@H]1C[C@@H](OC(=O)C(O)c1ccccc1)C2 (stereo not given in full),1.08 ± 0.035,0.941 ± 0.079,1.085 ± 0.0071,1.1 ± 0.042,1.01 ± 0.15
CC(=O)c1cc(CC=C(C)C)c(O)c(CC=C(C)C)c1,1.05 ± 0.014,1.02 ± 0.035,0.95 ± 0.011,1.08 ± 0.15,1.14 ± 0.064
CC1=C(C(=O)O)N2C(=O)[C@@H](NC(=O)[C@H](N)c3ccccc3)[C@H]2SC1,1 ± 0.065,1.02 ± 0.082,0.983 ± 0.025,0.991 ± 0.056,1.015 ± 0.0071
CC(=O)O[C@H]1CC[C@]2(C)[C@H]3CC=C4[C@@H]5CC(C)(C)CC[C@]5(C)CC[C@@]4(C)[C@]3(C)CC[C@H]2C1(C)C [beta-AMYRIN ACETATE],0.982 ± 0.054,0.965 ± 0.025,1.03 ± 0.021,1.145 ± 0.0071,1.07 ± 0.014
CC(=O)O[C@H]1CC[C@]2(C)C(C[C@@H](OC(C)=O)[C@]3(C)C4=CC(=O)O[C@H](c5ccoc5)[C@@]4(C)CCC23)C1(C)C (stereo partly drawn) [3-DEOXO-3beta-ACETOXYDEOXYDIHYDROGEDUNIN],1 ± 0.057,1.14 ± 0.19,0.982 ± 0.04,1.05 ± 0.021,0.864 ± 0.09
COC1(C)CCC2OC2(C)CCC2C1CC2(C)C (stereo not given),1.1 ± 0.099,0.97 ± 0.02,1.08 ± 0.042,0.934 ± 0.063,1.02 ± 0.044
COc1ccc(/C=C/C(=O)O)cc1OC,1.02 ± 0.045,1.06 ± 0.16,0.951 ± 0.083,1.01 ± 0.021,0.984 ± 0.021
C[C@H]1O[C@@H](O[C@H]2[C@@H](O)C[C@H](O[C@H]3[C@@H](O)C[C@H](O[C@H]4CC[C@@]5(C)[C@H](CC[C@@H]6[C@@H]5CC[C@]5(C)[C@@H](C7=CC(=O)OC7)CC[C@]65O)C4)O[C@@H]3C)O[C@@H]2C)C[C@H](O)[C@@H]1O,0.706 ± 0.19,0.33 ± 0.2,0.774 ± 0.052,0.157 ± 0.14,0.32 ± 0.11
C=CC[C@@H]1/C=C(\C)C[C@H](C)C[C@H](OC)[C@H]2O[C@@](O)(C(=O)C(=O)N3CCCC[C@H]3C(=O)O[C@H](/C(C)=C/[C@@H]3CC[C@@H](O)[C@H](OC)C3)[C@H](C)[C@@H](O)CC1=O)[C@H](C)C[C@@H]2OC,1.02 ± 0.22,1.05 ± 0.014,1.1 ± 0.021,1.08 ± 0.042,0.98 ± 0.0057
COc1ccc(OC)c(C(O)CNC(=O)CN)c1 (stereo not given),0.944 ± 0.067,0.912 ± 0.064,1.03 ± 0.035,1.06 ± 0.2,1.16 ± 0.092
CC(C(=O)O)c1ccc(N2Cc3ccccc3C2=O)cc1 (stereo not given),0.986 ± 0.035,1.06 ± 0.035,0.992 ± 0.054,0.99 ± 0.14,1.05 ± 0.064
"C[C@@H]1CC(=O)c2c(ccc3c2C(=O)c2cccc(O)c2C3=O)C1 [Ochromycinone (Isoform A, compound ID 7490)]",1.06 ± 0.078,1.005 ± 0.0071,1.02 ± 0.072,1 ± 0.023,0.997 ± 0.32
COc1ccc2c(c1)O[C@H]1c3ccc(OC)cc3OC[C@@H]21,0.969 ± 0.044,0.906 ± 0.12,0.979 ± 0.044,0.792 ± 0.025,0.969 ± 0.086
COc1c(O)cc2c(-c3ccccc3)cc(=O)oc2c1OC,0.989 ± 0.016,1.03 ± 0.028,0.977 ± 0.061,1.03,0.977 ± 0.033
C/C=C/CCC(=O)c1c(C)c(O)c(O)c(C)c1O [Sohirnone C],1.11 ± 0.05,0.995 ± 0.035,1.05 ± 0.057,1.07 ± 0.014,1.08 ± 0.071
Cc1nc2ccccc2c(=O)[nH]1 [2-Methyl-3H-quinazoline-4-on],0.991 ± 0.011,1.06 ± 0.064,0.979 ± 0.044,1.01 ± 0.09,1.1 ± 0.021
CN1C(C(=O)Nc2ccccn2)=C(O)c2ccccc2S1(=O)=O,0.97 ± 0.057,0.975 ± 0.036,0.92 ± 0.061,1.1 ± 0.071,1.14
CC1(C)S[C@@H]2[C@H](NC(=O)C(C(=O)O)c3ccccc3)C(=O)N2[C@H]1C(=O)O (stereo not given in full),0.912 ± 0.073,0.9345 ± 0.0064,0.9405 ± 0.005,0.999 ± 0.13,1.05 ± 0.021
COc1ccc2[nH]c([S+]([O-])Cc3ncc(C)c(OC)c3C)nc2c1 (stereo not given),0.971 ± 0.084,1.01 ± 0.048,0.978 ± 0.06,1.09 ± 0.05,1.06 ± 0.11
CC1CCC(NC(=O)N(CCCl)N=O)CC1 (stereo not given),1.01 ± 0.059,1.02 ± 0.071,1.015 ± 0.0071,1.08 ± 0.035,1.16 ± 0.028
COc1ccc2ccc(=O)oc2c1,1.02 ± 0.021,0.992 ± 0.025,0.97 ± 0.0071,0.973 ± 0.053,0.915 ± 0.12
CC1(C)S[C@@H]2[C@H](NC(=O)[C@H](N)c3ccccc3)C(=O)N2[C@H]1C(=O)O,0.963 ± 0.0099,1.14 ± 0.13,0.969 ± 0.1,1 ± 0.083,0.917 ± 0.027
CC(C)[C@@H]1CC[C@@H](C)CC1=O,1.01 ± 0.033,1.16 ± 0.11,1.04 ± 0.028,0.906 ± 0.087,0.904 ± 0.037
NC(=O)c1cccnc1,1.02 ± 0.021,1.01 ± 0.025,0.982 ± 0.021,1.16 ± 0.057,1.15 ± 0.11
CC1CC(OC(=O)C(O)c2ccccc2)CC(C)(C)N1C (stereo not given),1 ± 0.011,1.05 ± 0.021,1.02,1.05 ± 0.028,1.18 ± 0.057
COc1c2ccoc2cc2oc(C)cc(=O)c12,0.967 ± 0.016,0.973 ± 0.12,0.92 ± 0.0042,0.894 ± 0.012,0.986 ± 0.034
Nc1ccc(S(=O)(=O)Nc2ccnn2-c2ccccc2)cc1,1.03 ± 0.058,1 ± 0.052,0.939 ± 0.013,1 ± 0.011,1.06 ± 0.057

# From the supplement of paper PMC6522484
